# Assay results from PubChem BioAssay (NCI).
# This is part of a sample that, as a whole, favours compounds with a hit. Of some 83,000 tested, about 20% had one in any assay.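 Single-concentration screen, 48 h exposure, 96-well plates. Endpoint: percent growth. Below 10 = active.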 Calls of active or inactive are those of the source.
# System: KM12 colon
# Assay: NCI-60 one-dose screen, 48 h (100 = growth as untreated, 0 = no growth, -100 = all killed)
# Details: 10 µM unless noted
row,SMILES,growth
1,CCOc1cccc(/C(N)=N/C(N)=N/c2nc3ccccc3s2)c1,46.4% (inactive)
2,Cc1ccc2c(n1)C(=O)C(Cl)=C(Nc1cc(C(F)(F)F)cc(C(F)(F)F)c1)C2=O,97% (inactive)
3,CC(C)(C)OC(=O)NCc1ccc(CNc2c([N+](=O)[O-])cnc3ccccc23)cc1,74.9% (inactive)
4,C#CCOc1cccc(-c2nc(N)nc(Nc3ccccc3SSc3ccccc3Nc3nc(N)nc(-c4cccc(OCC#C)c4)n3)n2)c1,3.92% (active)
5,CN1CCN(c2ccc(Nc3nc(NCCNS(=O)(=O)c4ccccc4)c4sccc4n3)cc2)CC1,103% (inactive)
6,C=C(C=O)[C@@H]1CC[C@]2(C(=O)O)CC[C@]3(C)C(CC[C@@H]4[C@@](C)(CCC#N)[C@H](C(=C)C=O)CC[C@]43C)[C@@H]12 (stereo not given in full),92% (inactive)
7,O=C(CSc1nc2ccccc2c(=O)n1-c1ccccc1)N/N=C/c1ccc(Oc2ccc(Br)cc2)cc1,76.3% (inactive)
8,CC(C)C(/C=C/c1[nH]ncc1-c1cc(Cl)ccc1O)N1CCOCC1 (stereo not given),99.6% (inactive)
9,N#Cc1c(-c2cccs2)cc(-c2cnccn2)nc1SCC(=O)N/N=C/c1ccc(Cl)cc1,96.5% (inactive)
10,CN1CCN(c2ccc(Nc3nc(NCCCNS(=O)(=O)c4ccc(Cl)cc4)c4sccc4n3)cc2)CC1,23.3% (inactive)
11,O=C1[C@@H]2Cc3c([nH]c4ccccc34)[C@H](c3ccc(Br)cc3)N2C(=O)CN1C1CCN(Cc2c(Cl)cccc2Cl)CC1,99.1% (inactive)
12,COc1ccc(NC(=O)CCCCCCNC(=O)C(O)(O)C(F)(F)F)cc1,41.6% (inactive)
13,CCCCSC1=C(Cl)CN(c2ccc(Cl)cc2)C1=O,98.7% (inactive)
14,CN(C)CCCOc1ccc(C(=C(c2ccccc2)C2CCCC2)c2ccc(OCCCN(C)C)cc2)cc1,-96.9% (active)
15,CN1CCN(c2ccc(Nc3nc(NCCCNS(=O)(=O)c4cccc5ccccc45)c4sccc4n3)cc2)CC1,4.02% (active)
16,CCN(CC)c1ccc(/C=N/NC(=O)c2ccc(S(N)(=O)=O)cc2)cc1,21% (inactive)
17,C#C[C@]1(O)CC[C@H]2[C@@H]3CC=C4c5sc(Nc6cc(C)cc(C)c6)nc5CC[C@]4(C)[C@H]3CC[C@@]21C,-7.08% (active)
18,CN(C)c1ccc(-c2cc(-c3c[nH]c4ccccc34)nc(N)c2C#N)cc1,18.2% (inactive)
19,C#C[C@]1(O)CC[C@H]2[C@@H]3CC=C4c5sc(Nc6cc(Cl)ccc6OC)nc5CC[C@]4(C)[C@H]3CC[C@@]21C,31.9% (inactive)
20,Cc1cc(=O)[nH]c(O)c1C#N,102% (inactive)

row,SMILES,growth
1,Cc1ccc(C(=O)CSc2nc3ccccc3c(=O)n2C)cc1,86.7% (inactive)
2,O=C(NCCNc1cc(-c2cn(-c3ccccc3)nc2-c2cccc(O)c2)ccn1)Nc1cc(C(F)(F)F)cc(C(F)(F)F)c1,1.09% (active)
3,N/C(=N\C(N)=N\c1nc2ccccc2s1)c1ccc(Cl)cc1,68.4% (inactive)
4,C#CCN(C)CCCOc1ccc(NCc2ccc(/C=C/C(=O)NO)cc2)cc1Cl,5.72% (active)
5,C#CCOc1ccccc1/C=N/Nc1nc(-c2ccc(Cl)cc2)cs1,91.4% (inactive)
6,O=S(=O)(NCCCNc1nccc(-c2[nH]c(-c3ccccc3)nc2-c2ccc(F)c(O)c2)n1)c1cccc(F)c1,88.9% (inactive)
7,O=C(CSc1nc2ccccc2c(=O)n1CCc1ccccc1)Nc1ccc(S(=O)(=O)Nc2ccc(Cl)nn2)cc1,98.8% (inactive)
8,Nc1nc(=O)n([C@H]2C[C@H](O)[C@@H](CO)O2)cc1C=O,103% (inactive)
9,O=C(Nc1ccc(Cl)c(C(F)(F)F)c1)Nc1ccc2c(ccn2C(=O)c2cccc(F)c2)c1,11% (inactive)
10,CCN1CCN(c2ccc(NC(=O)Nc3ccc4c(ccn4-c4ccnc(C(=O)NC)c4)c3)cc2C(F)(F)F)CC1,36.4% (inactive)
11,O=C(CCCCCCN1CC(=O)N2[C@@H](c3ccccc3Br)c3[nH]c4ccccc4c3C[C@H]2C1=O)NO,73% (inactive)
12,COc1ccc2[nH]cc(-c3nc(N)nnc3-c3cn(C)c4ccc(Br)cc34)c2c1,23.7% (inactive)
13,C#Cc1nc(/C=C\CCCCCCC(=O)NO)cs1,41.2% (inactive)
14,CC(=O)OC[C@]12CC[C@@H](C(=O)/C=C/c3cccnc3)[C@@H]1[C@H]1CC[C@@H]3[C@@]4(C)CC[C@H](OC(C)=O)C(C)(C)[C@@H]4CC[C@@]3(C)[C@]1(C)CC2,18.5% (inactive)
15,C[C@@H]1OCC2(CCN(c3cnc(C(=O)Nc4cc(F)cc5cccnc45)cn3)CC2)[C@@H]1N,83.7% (inactive)
16,CC1=C(C)C(=O)C(Nc2ccc(C)c(C)c2)=C(Br)C1=O,99.8% (inactive)
17,Cc1ccccc1Nc1nc(SC(C)C)nc(-c2ccccc2)c1C#N,94.2% (inactive)
18,O=C1c2ccccc2C23C(=C(c4cncnc4)c4ccccc42)CCCN13 (stereo not given),96.6% (inactive)
19,CC1=C(C)C(=O)C(Nc2cccc(C(=O)OC(C)(C)C)c2)=C(Cl)C1=O,99.2% (inactive)
20,CC(=O)Nc1cc(N2CCOCC2)c2nc(NC(=O)c3[nH]c(C)c(Cl)c3Cl)sc2c1,82.4% (inactive)
